A549 tox: Nrf2 qHTS screen for inhibitors: counterscreen for cytotoxicity; actives 0.16% (n = 390,000); A549 ARE-Fluc cells, CellTiter-Fluor viability, 18-24 h; Potency, µM (top dose mostly 46 µM), for inactives: top-dose activity change, negative = cytotoxicity, most hits filed as inhibitors; AID 504648, 2011; also: % is scaled to controls: 0 for no effect and ±100 for the full control effect
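A549 ARE_Fluc cells in 5% FBS OPTI-MEM were exposed to compounds in concentration-response for 18-24 h at 37 deg C. Viability was read by CellTiter-Fluor fluorescence (Ex 405/Em 525) after 30 min, before the luciferase read.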
Nrf2 block: Nrf2 qHTS screen for inhibitors | actives 2.1% (n = 360,000) | A549 ARE-Fluc reporter, luciferase luminescence, 18-24 h | Potency, µM (doses to about 46 µM), for the others: top-dose activity change, negative = inhibition, most hits filed as inhibitors; also: % is scaled to controls: 0 for no effect and ±100 for the full control effect; nearly all actives have a fitted effect of over 60% in size
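A549 ARE_Fluc cells (5000/well, 5% FBS OPTI-MEM) pre-incubated 2 h, then treated with compounds 18-24 h at 37C/5% CO2 in concentration-response. CellTiter-Fluor viability read first; BugLite luciferase luminescence after 15 min at room temperature gives Nrf2 activity.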
S2 tox: Viability Counterscreen for Primary qHTS for Inhibitors of ATXN expression; S2 cells (HEK-293 line with an ATXN2-luciferase reporter) viability, CellTiter-Fluor protease fluorescence, 24 h; actives 0.49% (n = 400,000); AID 651635, 2014; Potency, µM (doses to about 56.7 µM), usual class: cytotoxic; also: nearly all actives have a fitted effect of over 40% in size
Nrf2 activator: qHTS of Nrf2 Activators | AID 624171, 2012 | Potency, µM (highest dose often 46.1 µM), for the others: at the top dose activation, actives largely listed as activators | AREc32 ARE-luciferase reporter (MCF7-derived line), luminescence, 24 h | actives 0.31% (n = 410,000); also: % of control where 0% means no effect; nearly all actives have a fitted effect of over 65% in size
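Reporter line AREc32 (ARE-Fluc), seeded overnight in OPTI-MEM with 5% FBS; compound pin-transferred, 24 hr at 37 deg C, 5% CO2; luminescent read-out.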
ATXN2 expr inh: Primary qHTS for Inhibitors of ATXN expression | HEK-293 ATXN2-luciferase reporter, luminescence, 24 h | actives 0.72% (n = 360,000) | Potency, µM (titrated, usually from 57 µM), inactives show top-dose activity change, negative = inhibition, actives largely listed as inhibitors; also: % is scaled to controls: 0 for no effect and ±100 for the full control effect; nearly all actives have a fitted effect of over 55% in size
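qHTS (up to 57 uM final) was run with 24 h compound exposure of reporter cells at 37 °C. Each well was multiplexed: SteadyGlo luminescence measured ATXN2-luciferase expression after a fluorogenic Gly-Phe-AFC viability readout (25 uM final).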
An asterisk follows results filed as active; [ ] = another dose, or the depositor's remark. This is a sample that favours compounds with a hit; in the whole collection about 2.9% have one here. Calls follow the shape of the dose curve; as a rule, active = well fitted curve in the direction sought with a large enough effect; inconclusive = small, poorly fitted or top-dose-only effect, or another doubt; inactive = no such curve, though single readings can be large; an effect the other way counts as inactive or inconclusive. Potency is read from the fitted curve at half-maximal effect.

Screening COc1cc(NC(=O)Cn2cnc3sc(C)c(S(=O)(=O)N4CCN(C)CC4)c3c2=O)cc(OC)c1OC returned A549 tox 12%, Nrf2 block -25%[9.27 µM], S2 tox inactive, Nrf2 activator -1% and ATXN2 expr inh 8%.
CCCc1nc2ccccc2c(C(=O)OCC(=O)NCc2ccc3c(c2)OCO3)c1CC was read as A549 tox inconclusive, Nrf2 block 21µM*, S2 tox inactive, Nrf2 activator -1% and ATXN2 expr inh -21%.
Screening COc1ccc(N(CC(=O)N2CCc3ccccc32)S(=O)(=O)c2c(C)n[nH]c2C)cc1 returned A549 tox -1%, Nrf2 block 11%, S2 tox inactive, Nrf2 activator 3% and ATXN2 expr inh 2%.
`COc1ccccc1NCC(O)Cn1c2ccccc2c2ccccc21` (stereo unspecified) gave A549 tox 21µM*, Nrf2 block inconclusive, S2 tox inactive, Nrf2 activator 2% and ATXN2 expr inh -17%.
`Cc1ccc(NC(=O)CSc2nnc(C3CC3)n2C)cc1S(=O)(=O)N1CCCCC1` gave A549 tox -12%, Nrf2 block 15µM*, S2 tox inactive and Nrf2 activator 0%.
Screening CC1=C(c2ccc(C)cc2)S(=O)(=O)N=C1N1CCN(c2ccccc2)CC1 returned A549 tox 0%, Nrf2 block inconclusive and Nrf2 activator -1%.
For CC1CCN(C(=O)C2CCN(C(=O)c3cc4sccc4n3Cc3ccc(F)cc3)CC2)CC1 the results were A549 tox 2%[1.84 µM], Nrf2 block -51%, S2 tox inconclusive, Nrf2 activator 4% and ATXN2 expr inh inconclusive.
For COc1ccc(S(=O)(=O)/N=C2\C=C(Nc3ccc(O)cc3)C(=O)c3ccccc32)cc1 the results were A549 tox inconclusive, Nrf2 block inconclusive, S2 tox 6.3µM*, Nrf2 activator -2% and ATXN2 expr inh 3.2µM*.
`CCOc1cc(/C=N/Nc2cc(C)nc(-n3nc(C)cc3C)n2)ccc1O` gave A549 tox -18%, Nrf2 block inconclusive, S2 tox inconclusive, Nrf2 activator 9% and ATXN2 expr inh 1.3µM*.
Clc1ccc2c(c1)C(N1CCNCC1)Cc1ccccc1S2 (stereo unspecified) was read as A549 tox inconclusive, Nrf2 block -22%, S2 tox 32µM*, Nrf2 activator -2% and ATXN2 expr inh inconclusive.
C=C1C(=O)OC2CC1C(O)CC(C)=CCCC(C)=CC(O)CC2C (stereo unspecified) was read as A549 tox 15µM*, Nrf2 block 9.2µM*, Nrf2 activator inconclusive and ATXN2 expr inh inconclusive.
C=CCn1c(SCc2nc3c(c(=O)[nH]c(=O)n3CCCC)n2CCC)nnc1-c1ccccc1 was read as A549 tox 2%, Nrf2 block -6%, S2 tox inconclusive, Nrf2 activator 0% and ATXN2 expr inh -2%.
Screening CC(C)(CNc1ccc(C(F)(F)F)cc1[N+](=O)[O-])N1CCOCC1 returned A549 tox -1%, Nrf2 block -10%, S2 tox inactive, Nrf2 activator -2% and ATXN2 expr inh -13%.
`Clc1ccc(CSc2cc3c(nn2)-c2ccccc2CC3)cc1` gave A549 tox 15%, Nrf2 block inconclusive, S2 tox inactive, Nrf2 activator 5% and ATXN2 expr inh 23%.
Screening COC(=O)c1sccc1NC(=O)c1ccccc1 returned A549 tox 1%, Nrf2 block inconclusive, S2 tox inactive, Nrf2 activator 7.1µM* and ATXN2 expr inh 1%.
CC[C@@H](C)[C@H](CN[C@H](CNC)C(C)C)NC[C@@H](C)c1ccc(CC(C)C)cc1 was read as A549 tox -24%, Nrf2 block -5%, Nrf2 activator -4% and ATXN2 expr inh 28µM*.
For CSc1ncccc1C(=O)Nc1nc2ccc(Oc3ccccc3)cc2s1 the results were A549 tox -7%, Nrf2 block 10µM*, S2 tox inactive and Nrf2 activator 8%.
O=c1c2sc3nc(N4CCOCC4)c4c(c3c2ncn1-c1ccccc1)CCCC4 was read as A549 tox 11%, Nrf2 block 13µM*, S2 tox inactive, Nrf2 activator 0% and ATXN2 expr inh -8%.
For CCCCCCn1c(N2CCCC2)nc2c1c(=O)[nH]c(=O)n2C the results were A549 tox 0%, Nrf2 block inconclusive, S2 tox inactive, Nrf2 activator -2% and ATXN2 expr inh -4%.
Screening COc1ccccc1OC(C)C(=O)N1CCC(c2nc3ccccc3s2)CC1 (stereo unspecified) returned A549 tox -4%, Nrf2 block -15%, S2 tox inactive, Nrf2 activator 5% and ATXN2 expr inh -27%.
`Cc1cc(C)cc(CC(=O)N2CCC2(C)C(=O)NS(=O)(=O)c2ccc(C#N)cc2)c1` (stereo unspecified) gave S2 tox inactive, Nrf2 activator 0% and ATXN2 expr inh 8%.
`CC(C)CCOc1cccc(OCC(=O)N(C)C2CCS(=O)(=O)C2)c1` (stereo unspecified) gave Nrf2 block inconclusive, S2 tox inactive, Nrf2 activator 5% and ATXN2 expr inh 4%.
Screening COC(=O)c1ccccc1NC(=O)C1=CC(c2ccc(C)cc2)=NS(=O)(=O)N1C returned A549 tox -12%, Nrf2 block 18µM*, S2 tox inactive, Nrf2 activator 0% and ATXN2 expr inh 1%.
Screening Cc1ccc2nc(NCCc3ccc(Cl)cc3)c3nncn3c2c1 returned A549 tox 1%, Nrf2 block -13%, S2 tox inactive, Nrf2 activator 0% and ATXN2 expr inh -20%.
O=C(C1CCN(S(=O)(=O)c2ccc(-n3cnnn3)cc2)CC1)N1CCCCC1 was read as A549 tox -2%, Nrf2 block 13µM*, S2 tox inactive, Nrf2 activator 0% and ATXN2 expr inh -21%.
For CSc1nc(C)cc(OCCNS(=O)(=O)c2ccc(C)cc2)n1 the results were A549 tox 7%, S2 tox inactive, Nrf2 activator 1% and ATXN2 expr inh -4%.
For COc1cc(/C=N\NC(=O)c2cccnc2)ccc1OC(=O)c1ccccc1Cl the results were A549 tox -5%, Nrf2 block 15µM*, S2 tox inconclusive, Nrf2 activator 3% and ATXN2 expr inh 4%.
Screening C=CCOc1ccc(CN(C)C(=O)CNC(=O)c2ccc(-c3ccccc3)cc2)cc1 returned A549 tox -21%, Nrf2 block 16µM*, S2 tox inactive, Nrf2 activator 2% and ATXN2 expr inh -32%.

Source: PubChem
